# NPC1 prom act = NPC1 promoter activation; Huh7 NPC1 promoter luciferase reporter, 24 h; Potency, µM (series often up to 9.22 µM), for the others: at the highest dose activation, hits mostly activators; 2.4% of 320,000 active; AID 485313; also: % of control where 0% means no effect; nearly all actives have a fitted effect of over 60% in size
#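 Stable NPC1-promoter luciferase Huh7 line; cpd (DMSO) 24 h, 37 °C, 5% CO2; Amplite luciferase reagent 10 min RT; luminescence readout. qHTS format.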
# FLuc counter = inhibits or activates purified firefly luciferase, miR-21 counter-screen; Potency, µM (series often up to 57.5 µM), for inactives: at the highest dose activity change, negative = inhibition, hits mostly inhibitors; purified FLuc, Km substrates, luminescence inhibition; 6.9% of 360,000 active; AID 588342;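 also: plate controls were vehicle for no effect and reference inhibitor for full effect; nearly all actives have a fitted effect of over 55% in size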
# Target sequence (P08659 whole entry, looked up): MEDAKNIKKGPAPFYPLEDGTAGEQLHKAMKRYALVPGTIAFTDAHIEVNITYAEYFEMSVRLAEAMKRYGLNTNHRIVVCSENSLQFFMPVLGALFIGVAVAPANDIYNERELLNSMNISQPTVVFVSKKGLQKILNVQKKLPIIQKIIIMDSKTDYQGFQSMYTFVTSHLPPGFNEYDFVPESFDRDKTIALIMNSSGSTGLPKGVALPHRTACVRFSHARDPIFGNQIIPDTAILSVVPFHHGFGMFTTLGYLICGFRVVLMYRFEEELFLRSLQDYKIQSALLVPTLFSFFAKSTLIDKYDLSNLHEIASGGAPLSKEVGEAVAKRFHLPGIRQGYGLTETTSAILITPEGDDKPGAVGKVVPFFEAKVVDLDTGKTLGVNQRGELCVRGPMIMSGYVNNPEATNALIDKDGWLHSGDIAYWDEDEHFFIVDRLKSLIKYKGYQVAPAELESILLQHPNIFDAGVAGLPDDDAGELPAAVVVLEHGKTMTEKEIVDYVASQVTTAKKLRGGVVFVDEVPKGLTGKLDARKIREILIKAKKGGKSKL
#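 Purified P. pyralis luciferase, 10 nM final, with Km-level 10 uM D-luciferin and 10 uM ATP in 50 mM Tris acetate pH 7.5, 10 mM Mg acetate, 0.01% Tween-20, 0.05% BSA; 6-point qHTS titration about 60 µM downward; luminescence read.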
# Rab9 promoter act = activates the Rab9 promoter; Huh7 Rab9 promoter-luciferase reporter, luminescence, 24 h; Potency, µM (series often up to 9.22 µM), without a hit: at the highest dose activation, negative = inhibition, actives largely listed as activators; 2.8% of 320,000 active; AID 485297; also: % of control where 0% means no effect; nearly all actives have a fitted effect of over 60% in size
#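 Stable Rab9-luc Huh7, 1500 cells/well, 2 h settle; cmpd in DMSO, 24 h, 37 °C/5% CO2; luciferase reagent 10 min RT; luminescence.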
# ELG1 genotoxic = genotoxicity induction in ELG1-luciferase HEK293T cells; Potency, µM (titrated, usually from 46 µM), inactives show top-dose activity change, positive = activation, usual class: activators; 1.3% of 330,000 active; HEK293T ELG1-luciferase reporter, luminescence, 16 h; also: % of control where 0% means no effect; nearly all actives have a fitted effect of over 60% in size
#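 16 hr compound incubation (37 °C, 5% CO2) of HEK293T cells carrying luciferase-tagged ELG1; luciferase then measured by ONE-Glo luminescence after 30 min at RT.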
# ELG1 repair inh = ELG1-dependent DNA repair inhibition; HEK293T ELG1-luciferase reporter, luminescence, 16 h; DNA damage induced by 5-fluorouridine; Potency, µM (highest dose often 46.1 µM), without a hit: top-dose activity change, negative = inhibition, usual class: inhibitors; 2.3% of 330,000 active; AID 504467; also: % is scaled to controls: 0 for no effect and ±100 for the full control effect; nearly all actives have a fitted effect of over 55% in size
#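 Cells (2,000 per well) received 5-fluorouridine plus test compound or DMSO and were incubated 16 hr at 37 °C, 5% CO2. Luciferase activity was read by luminescence 30 min after ONE-Glo addition; signal suppression marked inhibition of damage-induced ELG1 function.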
# SMN2 splice enh = increases expression of the SMN2 splice variant | Potency, µM (series often up to 46.1 µM), inactives show top-dose activity change, positive = activation, usual class: activators | HEK293 SMN2-luciferase splicing reporter, luminescence, 30-36 h | AID 1458 | 2.8% of 210,000 active; also: % of control where 0% means no effect; nearly all actives have a fitted effect of over 55% in size
#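 HEK293 cells carry an SMN2 […]–luciferase reporter in which exon 7 inclusion puts luciferase in frame. Cells were plated 10-12 h before compound addition, then incubated 30-36 h at 37C. ONE-Glo luminescence was read; sodium butyrate at 4.5 mM final served as control.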
# An asterisk follows results filed as active; ? = inconclusive; . = no result given; [ ] = remark or other dose. A selection: hits, their analogues and other compounds. The true share with any hit is near 9.4%. Calls follow the shape of the dose curve; as a rule, active = well fitted curve in the direction sought with a large enough effect; inconclusive = small, poorly fitted or top-dose-only effect, or another doubt; inactive = no such curve, though single readings can be large; an effect the other way counts as inactive or inconclusive. Potency is read from the fitted curve at half-maximal effect.
SMILES,NPC1 prom act,FLuc counter,Rab9 promoter act,ELG1 genotoxic,ELG1 repair inh,SMN2 splice enh
COc1ccc(C(=O)Nc2nc3ccc(S(C)(=O)=O)cc3s2)cc1,2%,?,16%,3%,11%,6%
CCOc1cc(S(=O)(=O)N2CCC(Cc3ccccc3)CC2)c(OCC)cc1-n1cnnn1,-2%,1%,-2%,-2%,?,2%
C=CCn1c(=O)c2ccccc2n2c(SCC(=O)Nc3sc(C)c(CC)c3C(=O)OCC)nnc12,-2%,2%,-2%,-1%,?,-23%
C=CCc1c(C)nc(-c2ccccc2)nc1N/N=C/c1ccncc1,14%,6µM*,28%,-5%,?,26%
CCn1c(C)c(C)c2cc(C(=O)NCc3ccc(OC)cc3OC)ccc21,.,-5%,.,.,.,.
COc1ccc(/C=C/C(=O)Nc2ccc(-c3nnc4n3CCCCC4)cc2)c(OC)c1,4%,27µM*,1%,-7%,23µM*,-12%
c1cncc(Nc2nc(-c3ccncc3)cs2)c1,6%,?,1%,-3%,-16%,-2%
CCc1ccc(C(=O)NC2CCCCC2)s1,2.5µM*,12µM*,2.2µM*,39%,?,13µM*
Cc1ccc(/C=N/NC(=O)c2nnn(-c3nonc3N)c2-c2cccs2)cc1,-2%,9.5µM*,1%,0%,9%,.
COC(=O)[C@@H](NC(=O)N1CCc2nc(COc3ccccc3)c3c(c2C1)CO[C@@H](C)C3)C(C)C,.,.,.,.,.,5%[9.22 µM]
O=C(NCCc1nc(-c2ccccc2)cs1)c1ccc(Br)cc1,-6%,15µM*,-6%,0%,?,-5%[1.84 µM]
Cc1ccc(CSc2nnc(-c3ccc4c(c3)OCO4)o2)cc1,3%,?,-6%,8%,?,13%
Cc1ccc(S(=O)(=O)NCc2ccc(C(=O)N3CCN(c4ccccn4)CC3)cc2)cc1,-1%,3%,3%,-6%,?,-23%
COc1ccc(N=Nc2ccc(N)nc2N)cc1,1µM*,2.4µM*,2.5µM*,9.2µM*,?,.
CCC1(c2ccc(Cl)cc2)NC(=O)N(CC(=O)NCc2ccc(F)cc2)C1=O (stereo not drawn),1%,2%,0%,-10%,-10%,.
Cc1ccc(S(=O)(=O)c2c(Nc3ccc(C)c(C)c3)sc(C(=O)c3ccc4c(c3)OCO4)c2N)cc1,.,-4%,.,.,.,.
Cc1ccccc1OC(=O)c1cc(-c2ccc3c(c2)OCCO3)on1,.,0.6µM*,.,.,.,.
CCCn1cc(S(=O)(=O)c2cc(C)ccc2C)c(=O)c2cc(F)c(N3CCN(CC)CC3)cc21,.,-4%,.,.,.,.
S=C(Nc1cccc2ccccc12)NC1CCCCC1,19%,19µM*,?,?,?,?
CCn1c(=O)n(CC)c2cc(N3CCCC3)c(NC(=O)c3ccccc3OC)cc21,-1%,-2%,0%,-8%,?,.
COc1ccc(/C=C2/C(=O)N(c3cccc(F)c3)N=C2C)c(OC)c1,2%,?,0%,-6%,-1%,.
COC(=O)c1ccc(Cl)cc1NC(=O)N1CC=C(c2c[nH]c3ccccc23)CC1,.,-13%,.,.,.,.
COc1ccc(-c2cnc(N)nc2-c2ccc(OC)cc2O)cc1,1%,-1%,2%,-14%,23µM*,-16%
Clc1ccc(-c2cn3c(n2)SCC3)cc1,1.8µM*,19µM*,1.4µM*,15%,?,11µM*
Cc1cccnc1Nc1nc(-c2ccc(O)cc2O)cs1,?,15µM*,3.2µM*,?,?,.
SMILES,NPC1 prom act,FLuc counter,Rab9 promoter act,ELG1 genotoxic,ELG1 repair inh,SMN2 splice enh
O=C(CSc1nc2c([nH]c3ccccc32)c(=O)n1-c1cccc(Cl)c1)N1CCc2ccccc21,.,-1%,.,.,.,.
COC(=O)CC1Oc2cc3oc4c5ccccc5oc(=O)c4c3cc2O1 (stereo not drawn),.,.,.,.,.,-2%
O=C1Nc2ccccc2N(O)N1c1cc(-c2ccc(Cl)cc2)[nH]n1,0%,8.5µM*,-4%,-4%,-9%,-5%
COc1cc(NC(=O)c2ccc(F)cc2)ccc1NC(=O)c1cc2ccccc2o1,0%,3%,0%,-10%,1%,.
COc1ccc2nc(NC(=O)C3CCCN(S(=O)(=O)c4cccs4)C3)sc2c1 (stereo not drawn),1%,?,-1%,-25%,?,-8%
CCC(=O)Nc1cccc(-c2csc(-c3ccccc3)n2)c1,20%,15µM*,22%,8%,-3%,?
O=C(Nc1ccccc1N1CCOCC1)c1cc2ccccc2o1,?,9.5µM*,16%,4%,17%,.
Clc1ccccc1N/N=C/c1ccc2c(c1)OCO2,2.8µM*,11µM*,2.8µM*,?,?,20µM*
O=C(N/N=C/c1ccc(OCC(=O)N2CCCC2)cc1)C(=O)NC1CC1,-4%,0%,-5%,2%,?,.
CCn1cc(C(=O)NCc2ccc(Cl)cc2)c(=O)c2cc(S(=O)(=O)N(C)C3CCCCC3)ccc21,.,-7%,.,.,.,-1%
Cc1nn(-c2ccccc2)c(N)c1N=Nc1cccnc1,?,13µM*,?,18µM*,?,13µM*
N#Cc1nc(-c2ccccc2F)oc1NCCc1ccccc1,21%,27µM*,21%,6%,?,-4%
Cc1ccc(Cl)cc1NC(=O)CSc1nc2ccccc2c2nc(-c3ccccc3)nn12,.,-5%,.,.,.,.
c1ccc(-c2cc3n(c2)CCc2ccccc2-3)cc1,3.5µM*,4.8µM*,3.2µM*,-6%,?,11µM*
CCOc1cc(CNC2CCCC2)ccc1OCc1ccccc1Cl,0%,0%,-7%,-4%,0%,-42%
C=CCN(c1ccccc1)S(=O)(=O)c1cccc(C(=O)Nc2ccc(N3CCOCC3)cc2)c1,-4%,-16%,-3%,-11%,15µM*,.
CN(C)c1ccc(C(=O)n2nnc3ccccc32)cc1,5%,0.13µM*,2%,?,?,2%
Cc1cccc(-c2nc(C)c(CCNC(=O)C(=O)Nc3ccc(C)c(C)c3)s2)c1,.,-3%,.,.,.,.
CC(=O)c1ccc(OC(=O)COc2ccccc2)cc1,1%,21µM*,0%,24%,4%,.
COc1ccc2nc(NC(=O)C3CCN(S(=O)(=O)c4cccs4)CC3)sc2c1,-3%,-8%,-13%,-16%,10µM*,.
CCN(CC)C(=O)Cn1c(=O)n(CCCCCC(=O)NCc2ccccc2Cl)c(=O)c2sccc21,.,-6%,.,.,.,1%
Cc1cccc(OC(=O)c2ccc3nccnc3c2)c1,12%,15µM*,-5%,1%,6%,-12%
CCNC(=S)N1CCc2cc(OC)c(OC)cc2C1COc1ccc(F)cc1 (stereo not drawn),10%,0%,-2%,1%,?,17%

# Source: PubChem (National Center for Advancing Translational Sciences (NCATS))
